Hits are enriched below; roughly 0.86% of the tested compounds scored in any of these assays.
CDC25B-CDK2 inh = human CDC25B-CDK2/CyclinA binding inhibition | P30305+P24941 | HTRF CDC25B-CDK2/CyclinA binding, anti-His/anti-Flag; active compounds read high | z-score (no concentration beside the values) | 0.72% of 94,000 active | AID 1259370; in the data active = z-score above about 3.2
HIV TAR-Tat = HIV-1 TAR-Tat binding disruption. HIV-1 TAR RNA, Tat peptide displacement FRET; active compounds read high. z-score (concentration not given with the values). 0.6% of 100,000 active; active = z-score of 3 or more in at least 2 runs
Large screens that a line does not name were inactive.

CC1CCCN(C(=O)Cn2cc(S(=O)(=O)N3CCCC3)c(S(=O)(=O)N3CCCC3)c2)C1 (configuration not stated)	none (no result: CDC25B-CDK2 inh)
CC(=O)NC1=NN(C(C)=O)C(c2ccc(C)o2)S1 (configuration not stated)	HIV TAR-Tat 15.9
CN(C)CCCNc1cc(N2CCN(c3ccc(F)cc3)CC2)c2noc3c2c1C(=O)c1ccccc1-3	CDC25B-CDK2 inh 7.4, HIV TAR-Tat 27.8
Cc1cc(C)n2c(SCc3cc(=O)n4ccsc4n3)nnc2n1	none (no result: CDC25B-CDK2 inh)
COC(=O)c1sc2ccccc2c1S(=O)(=O)N1CCCC1	none (no result: CDC25B-CDK2 inh)
CC(C)c1ccc2c(c1)[C@@H]1C=CC[C@@H]1[C@H](c1ccc(C(=O)O)cc1)N2	none (no result: HIV TAR-Tat)
N#CC1=C2SCN(c3ccccc3)CN2C(=O)CC1c1cccs1 (configuration not stated)	CDC25B-CDK2 inh 16.9
COc1ccc(N2CSC3=C(C#N)C(c4cccc(OC)c4)CC(=O)N3C2)cc1 (configuration not stated)	CDC25B-CDK2 inh 6.1
COc1cc(C2CC(=O)N3CN(Cc4ccco4)CSC3=C2C#N)ccc1O (configuration not stated)	CDC25B-CDK2 inh 4.92
CCc1nnc(NC(=O)Cn2c(=O)sc3ccccc32)s1	none (no result: HIV TAR-Tat)
Cc1ccc(N2CSC3=C(C#N)C(c4cccs4)CC(=O)N3C2)cc1C (configuration not stated)	CDC25B-CDK2 inh 6.15
Cc1ccc(C2CC(=O)N3CN(CCc4ccccc4)CSC3=C2C#N)cc1 (configuration not stated)	none
O=C(O)CN(CCN(CC(=O)O)Cc1ccccc1O)Cc1ccccc1O	none (no result: CDC25B-CDK2 inh)
COc1cccc(C2CC(=O)N3CN(c4ccccc4)CSC3=C2C#N)c1 (configuration not stated)	none
O=c1[nH]c(=S)[nH]c2sc3c(c12)CCCC3	none (no result: HIV TAR-Tat)
COc1cc(C2CC(=O)N3CN(c4ccc(F)cc4)CSC3=C2C#N)ccc1O (configuration not stated)	CDC25B-CDK2 inh 3.32, HIV TAR-Tat 28.7
CCc1ccc(C(=O)c2cnc3cc4c(cc3c2N2CCCC2)OCO4)cc1	none
CCOc1ccc(C2CC(=O)N3CN(CCO)CSC3=C2C#N)cc1 (configuration not stated)	none
COC(=O)c1ccc2c(c1)C1C=CCC1[C@@H](c1ccc(C(=O)O)cc1)N2 (some centres not stated)	HIV TAR-Tat 7.39
O=C1COc2cc(-c3c(N4CCCCC4)c(=O)c3=O)ccc2N1	none (no result: CDC25B-CDK2 inh)
CCOC(=O)c1cn[nH]c1S(=O)(=O)N1CCN(C(=O)OCC)CC1	none (no result: CDC25B-CDK2 inh)
Cc1cc(-n2nnc3ccccc32)nc(C)n1	HIV TAR-Tat 14
CCOC(=O)c1cc(CN2C(=O)CSc3ccc(S(=O)(=O)N4CCCC4)cc32)on1	none (no result: CDC25B-CDK2 inh)
CC(=O)Nc1nc2cc(NS(=O)(=O)c3ccc(Br)cc3)ccc2s1	none (no result: CDC25B-CDK2 inh)
CCOc1cccc2c1Oc1[nH]c(-c3cc(OC)c(OC)c(OC)c3)nc(=S)c1C2	none (no result: HIV TAR-Tat)
Cc1nc(N2CCCC2)ncc1C(=O)NC1CCCC1	none (no result: CDC25B-CDK2 inh)
NC(=O)CSc1nc2ccc(NC(=O)c3ccco3)cc2s1	CDC25B-CDK2 inh 12
N#CC1=C2SCN(C3CCCC3)CN2C(=O)CC1c1cccs1 (configuration not stated)	CDC25B-CDK2 inh 5.9
O=c1c2c3c(sc2nnn1CCCOc1ccccc1)CCCC3	none
CCOC(=O)c1[nH]c2sc3c(c2c1N)CCCC3	CDC25B-CDK2 inh 17, HIV TAR-Tat 5.2
S=C(Nc1ccc2nc3c4ccccc4c4ccccc4c3nc2c1)N1CCOCC1	none (no result: HIV TAR-Tat)
COC(=O)c1cc(S(=O)(=O)NCc2cccs2)cn1C	none
CCOC(=O)c1ccc(NC(=S)NC(NC(=O)c2ccccc2Br)C(Cl)(Cl)Cl)cc1 (configuration not stated)	none (no result: HIV TAR-Tat)
CC1CCCN(C(=O)Cn2c(=O)oc3cc(S(=O)(=O)N4CC(C)CC(C)C4)ccc32)C1 (configuration not stated)	none
CCOC(=O)c1c(C)oc2nc(C)nc(N3CCOCC3)c12	none (no result: CDC25B-CDK2 inh)
CCn1c(CC2C(=O)N(C(C)C)c3ccc(C)cc32)nc2ccccc2c1=O (configuration not stated)	none
CCOc1ccc(C2CC(=O)N3CN(C(C)c4ccccc4)CSC3=C2C#N)cc1 (configuration not stated)	CDC25B-CDK2 inh 5.27
O=C(NNC(=NS(=O)(=O)c1ccccc1)NNC(=O)c1ccc(F)cc1)c1ccc(F)cc1	none (no result: HIV TAR-Tat)
Cc1ccc(Cl)c2c1NC(=O)C2(O)CC(=O)c1ccc(F)cc1 (configuration not stated)	none
O=C1c2ccccc2-c2onc3c(N4CCOCC4)cc(NCCO)c1c23	none
CC1CCN(C(=O)CCc2nc3sc4c(c3c(=O)[nH]2)CCCC4)CC1	none (no result: CDC25B-CDK2 inh)
CC(=O)c1ccc(NC(=S)NC(NC(=O)c2cccc(Cl)c2)C(Cl)(Cl)Cl)cc1 (configuration not stated)	CDC25B-CDK2 inh 3.2 (no result: HIV TAR-Tat)
O=C(CSCC(=O)Nc1cccc(C(F)(F)F)c1)Nc1ccccc1	none (no result: HIV TAR-Tat)
CCOC(=O)c1c(NC(C)=O)c2c(C)c(C)sc2n1CC(=O)N(CC)c1ccccc1	none (no result: CDC25B-CDK2 inh)
CCc1ccc(S(=O)(=O)c2cn(CC)c3cc(N4CCCC4)c(F)cc3c2=O)cc1	none (no result: CDC25B-CDK2 inh)
O=C(CCc1nc2sc3c(c2c(=O)[nH]1)CCCCC3)N1CCC(Cc2ccccc2)CC1	HIV TAR-Tat 4.3 (no result: CDC25B-CDK2 inh)
O=c1oc(-c2ccccc2)cc(Cl)c1Cl	CDC25B-CDK2 inh 14
COCCNC(=S)Nc1ccc2nc3c4ccccc4c4ccccc4c3nc2c1	CDC25B-CDK2 inh 11 (no result: HIV TAR-Tat)
COC(=O)c1cc2sccc2n1CC(=O)c1ccccc1	CDC25B-CDK2 inh 9.18
O=c1oc(Cc2ccccc2)nc2scc(-c3ccccc3)c12	none
